# Measurements taken from PubChem BioAssay (NCATS).
# Several values for one entry are separate records, joined by “and”; a condition that tells them apart may be missing. Equal entries are not always repeated. Results filed as inconclusive are left out. Entries that show only a call come without a potency. A number with no mark means an inactive call. Activity calls are given as the source filed them. Calls follow the shape of the dose curve; as a rule, active = well fitted inhibition curve with a large enough effect; inconclusive = small, poorly fitted or top-dose-only effect; inactive = flat fitted curve, though single readings scatter.
# How the values were obtained:
# [1] = test system: TAB109; experiment: qHTS profiling for inhibitors of Plasmodium falciparum proliferation (AID 504749); also: potency is read from the fitted curve at half-maximal effect; details: P. falciparum in erythrocytes, SYBR Green DNA, 72 h; series mostly up to 28.7 µM
# Procedure, shortened: (§1)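 Readout was DNA-dye fluorescence from lysed cultures, ex 485/em 535 nm. Parasitized red cells had grown 72 h with compound; data scaled between 0.29 uM artemisinin and DMSO wells and corrected using vehicle-only plates.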
# [2] = test system: TAB113; experiment: as above; details: P. falciparum in erythrocytes, SYBR Green DNA, 72 h; series mostly up to 28.7 µM
# Procedure, shortened: as §1
# [3] = test system: TAB165; experiment: as above; details: P. falciparum in erythrocytes, SYBR Green DNA, 72 h; series mostly up to 28.7 µM
# Procedure, shortened: as §1
# [4] = test system: W2; experiment: as above; details: P. falciparum in erythrocytes, SYBR Green DNA, 72 h; series mostly up to 28.7 µM
# Procedure, shortened: as §1
# [5] = test system: KB-3-1; experiment: Cytotoxic Profiling of Annotated Libraries Using Quantitative High-Throughput Screening (AID 1296008); details: Five cell lines viability, CellTiter-Glo ATP luminescence, 48-72 h; max response: active compounds read low
# Procedure, shortened: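 Cells exposed to compounds for 48 or 72 hr at 37 degrees Celsius. Viability read as ATP-coupled luminescence with CellTiter-Glo after 10 min at room temperature.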
# Also: nearly all actives have a fitted effect of over 60% in size.
Structure (SMILES),Potency [1],Potency [2],Potency [3],Potency [4],max response [5]
CCON=O,inactive,inactive,inactive,inactive,-2.91%
C#CC(C)(O)CC (stereo unspecified),inactive,inactive,inactive,inactive,-2.82%
CCCCCCCCCC(=O)O[C@H]1CC[C@H]2[C@@H]3CCC4=CC(=O)CC[C@]4(C)[C@H]3CC[C@]12C,inactive,inactive,inactive,–,0.58%
COC1=CC=C2[C@H]3Cc4ccc(OC)c5c4[C@@]2(CCN3C)[C@H]1O5,inactive,inactive,inactive,–,16.1% and -9.66%
CCCCCl,inactive,inactive,inactive,–,-7.35%
C[C@H]1CCC[C@H](O)CCCCCc2cc(O)cc(O)c2C(=O)O1,inactive,–,–,–,2.03%
[O]=[Cd],inactive,inactive,inactive,inactive,-8.4%
Oc1cc(Cl)c(Cl)cc1Cl,inactive,inactive,inactive,inactive,0.226%
O=C(NCNC(=O)NC1C(=O)NC(=O)N1CO)NC1C(=O)NC(=O)N1CO (stereo unspecified),inactive,inactive,inactive,inactive,2.87%
c1ccc2sc(SNC3CCCCC3)nc2c1,inactive,inactive,inactive,–,-2.06%
O=c1[nH]cc(N(CCCl)CCCl)c(=O)[nH]1,inactive,inactive,inactive,inactive,-15%
CCC(=O)O[C@@](Cc1ccccc1)(c1ccccc1)[C@@H](C)CN(C)C,inactive,inactive,inactive,–,-0.686%
CCC1(c2ccccc2)C(=O)NC(=O)NC1=O,inactive,inactive,inactive,inactive,3.43%
O=C1OC2(c3cc(Br)c(O)cc3Oc3c2cc(Br)c(O)[c]3[Hg])c2ccccc21 (stereo unspecified),–,–,–,–,6.88%
CC(C)CCON=O,inactive,inactive,inactive,inactive,10.4%
CCOP(=O)(OCC)O/C(=C/Cl)c1ccc(Cl)cc1Cl,inactive,inactive,inactive,–,11.5%
O=[N+]([O-])c1ccc(F)c([N+](=O)[O-])c1,inactive,inactive,inactive,inactive,-19.8%
COCC(C)N(C(=O)CCl)c1c(C)csc1C (stereo unspecified),inactive,inactive,inactive,inactive,-0.17%
O=C(O)C(Cl)(Cl)Cl,inactive,inactive,inactive,inactive,-15.3%
c1cc2c(c(NC3=NCCN3)c1)CCCC2,inactive,inactive,inactive,inactive,-8.19%
CC1CCC(C(C)C)C(OC(=O)c2ccccc2N)C1 (stereo unspecified),inactive,inactive,–,–,24.6%
[O]=[Cr](=[O])([OH])[O][Cr](=[O])(=[O])[OH],inactive,inactive,inactive,inactive,-23.8% and 6.69%
CCC1(CC)C(=O)NC(=O)N(C)C1=O,inactive,inactive,inactive,–,-2.91%
N#CN,inactive,inactive,inactive,inactive,-5.54%

Structure (SMILES),Potency [1],Potency [2],Potency [3],Potency [4],max response [5]
O=C1CCCCC1CN1CCCCC1 (stereo unspecified),inactive,inactive,inactive,inactive,4.12%
O=c1[nH]c(=O)n(Cl)c(=O)n1Cl,inactive,inactive,inactive,inactive,7.09%
CC(Cc1ccccc1)NC=O (stereo unspecified),inactive,inactive,inactive,inactive,2%
S=C(S)N1CCNCC1,inactive,inactive,inactive,inactive,7.2%
Clc1ccc(C2(Cn3cncn3)OCCO2)c(Cl)c1,inactive,inactive,inactive,inactive,4.69%
CCCCCCCCOC(=O)c1ccccc1C(=O)OCCCCCCCC,inactive,inactive,inactive,inactive,-10%
C=CCC1(C(C)CCC)C(=O)N=C(S)NC1=O (stereo unspecified),inactive,inactive,inactive,inactive,-6.22%
NCC(O)c1cccc(O)c1 (stereo unspecified),inactive,inactive,inactive,inactive,1.34%
O=S(=O)(O)c1cc(O)ccc1O,inactive,inactive,inactive,inactive,6.29%
N#CC(C#N)=Cc1cc(O)c(O)c(O)c1,3.98 µM (active),–,7.94 µM (active),–,-23.8%
O=Cc1ccco1,inactive,inactive,–,inactive,3.99%
CN1c2ccccc2C(NCCCCCCC(=O)O)c2ccc(Cl)cc2S1(=O)=O (stereo unspecified),inactive,inactive,inactive,inactive,-15.2%
CC(N)Cc1ccc(O)cc1 (stereo unspecified),inactive,inactive,inactive,inactive,-5.37%
O=C(NC(=O)c1c(F)cccc1F)Nc1ccc(Cl)c(Oc2ncc(C(F)(F)F)cc2Cl)c1,inactive,inactive,–,inactive,-5.7%
ClC1C(Cl)C(Cl)C(Cl)C(Cl)C1Cl (stereo unspecified),inactive,inactive,inactive,inactive,2.37%
O=CC=O,inactive,inactive,inactive,inactive,-15.6%
CCCCNCC(O)c1ccc(O)cc1 (stereo unspecified),inactive,inactive,inactive,inactive,13.7%
Clc1ccc(Cl)cc1,inactive,inactive,inactive,inactive,0.597%
FC(F)OC(F)(F)C(F)Cl (stereo unspecified),inactive,inactive,inactive,inactive,-1.37%
ClCC1CO1 (stereo unspecified),inactive,inactive,inactive,inactive,-11%
CC[N+](C)(CC)CCOC(=O)C(O)(c1ccccc1)c1ccccc1,inactive,inactive,inactive,inactive,-0.181%
O=[N+]([O-])c1ccccc1,inactive,inactive,inactive,inactive,12.1%
ClC(Cl)(Cl)Cl,inactive,inactive,inactive,inactive,-1.06%
N#CC1(N2CCCCC2)CCCCC1,inactive,inactive,inactive,inactive,9.38%

Structure (SMILES),Potency [1],Potency [2],Potency [3],Potency [4],max response [5]
Cn1sc(Cl)cc1=O,inactive,inactive,inactive,inactive,-13.7%
CC(C)(C)c1cc(O)ccc1O,4.47 µM (active),12.6 µM (active),10 µM (active),1.69 µM (active) and 4.26 µM (active),3.78% and 3.98%
O=P(O)(O)C(Cl)(Cl)P(=O)(O)O,inactive,inactive,inactive,inactive,-7.13%
O=C/C=C/c1ccccc1,inactive,inactive,inactive,inactive,17.4%
O=c1c2ccccc2[se]n1-c1ccccc1,–,11.2 µM (active),–,–,-5.46%
O=[N+]([O-])c1cc(I)c(O)c(I)c1,inactive,inactive,inactive,inactive,-0.558%
c1ccc(C2(N3CCCC3)CCCCC2)cc1,7.94 µM (active),–,12.6 µM (active),7.57 µM (active),2%
C/C(=C\c1csc(C)n1)[C@@H]1C[C@@H]2O[C@]2(C)CCC[C@H](C)[C@H](O)[C@@H](C)C(=O)C(C)(C)[C@@H](O)CC(=O)O1,0.0025 µM (active),0.0035 µM (active),0.0022 µM (active),0.0013 µM (active),-86.7%
ClC=C(Cl)Cl,inactive,inactive,inactive,inactive,-14.2%
F/C(COc1ccc2c(c1)[nH]c1ccccc12)=C1/CN2CCC1CC2,7.94 µM (active),–,4.47 µM (active),1.51 µM (active),-8.12%
O=C(CCl)c1ccc(Oc2ccc(C(=O)CCl)cc2)cc1,inactive,inactive,inactive,inactive,0.148%
CC(=O)OC1CN2CCC1CC2 (stereo unspecified),inactive,inactive,inactive,inactive,4.86%
O=C(OCCN1CCCCC1)C(O)(c1ccccc1)c1ccccc1,inactive,inactive,inactive,inactive,1.68%
C=CCN(C1=NCCN1)c1c(Cl)cccc1Cl,inactive,inactive,inactive,inactive,1.74%
CCOC(=O)c1ccccc1C(=O)OCC,inactive,inactive,inactive,inactive,–
[N-]=[N+]=CC(=O)OCC(N)C(=O)O (stereo unspecified),inactive,inactive,inactive,inactive,–
O=[N+]([O-])C(Br)(CO)CO,inactive,inactive,inactive,–,–
CCC(C)(S(=O)(=O)CC)S(=O)(=O)CC,–,inactive,inactive,inactive,-12.7%
C[N+]1(C)CCCCC1COC(=O)C(O)(c1ccccc1)c1ccccc1 (stereo unspecified),inactive,inactive,inactive,–,–
COc1ccc(OC)c(C(O)C(C)N)c1 (stereo unspecified),inactive,inactive,inactive,inactive,–
CN1[C@@H]2CC[C@H]1CC(OC1c3ccccc3CCc3ccccc31)C2 (stereo partly specified),–,inactive,3.98 µM (active),2.28 µM (active),1.95%
CCC1(C)CC(=O)NC(=O)C1,inactive,inactive,inactive,inactive,–
CCCN1CCCC2Cc3[nH]ncc3CC21 (stereo unspecified),inactive,inactive,inactive,–,–
C[C@H]1CC[C@@H]2[C@@H](C)[C@H]3[C@H](C[C@H]4[C@@H]5CC=C6CC(O[C@@H]7O[C@H](CO)[C@H](O)[C@H](O[C@@H]8O[C@H](CO)[C@@H](O)[C@H](O)[C@H]8O)[C@H]7O[C@H]7O[C@@H](C)[C@H](O)[C@@H](O)[C@H]7O)CC[C@]6(C)[C@H]5CC[C@]34C)N2C1 (stereo partly specified),inactive,inactive,inactive,–,–
